Screening results from PubChem.
An excerpt weighted towards active compounds, which were near 3.3% of everything screened.
PI5P4Ka inh – PI5P4K alpha (human) kinase inhibition; P48426; PI5P4Kalpha enzyme, ADP-Glo luminescence, 60 min; hits give low values; max response, %; hit rate 1.2% among 330,000; AID 652105; active = max response of -50% or lower; inconclusive = between -30% and -50%; inactive = -30% or higher; also: value at the top dose of about 77 µM; % is scaled to controls: 0 for no effect and ±100 for the full control effect
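PI5P4Kalpha ADP-Glo assay; 5 microM ATP final; 60 min RT reaction; HEPES pH 7.4/EGTA/CHAPS, 5% DMSO; controls lacking substrate or enzyme; luminescent end-point.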
D3 antag – D3 dopamine receptor (human) antagonism. D3R cells, DiscoveRx beta-arrestin luminescence, antagonist mode; hits give low values. max response, negative = inhibition, %. hit rate 2.5% among 360,000; in the data active = max response below about -50%; inconclusive = no clear call, values can overlap the other calls; also: % is scaled to controls: 0 for no effect and ±100 for the full control effect
Target sequence (P35462 whole entry, looked up): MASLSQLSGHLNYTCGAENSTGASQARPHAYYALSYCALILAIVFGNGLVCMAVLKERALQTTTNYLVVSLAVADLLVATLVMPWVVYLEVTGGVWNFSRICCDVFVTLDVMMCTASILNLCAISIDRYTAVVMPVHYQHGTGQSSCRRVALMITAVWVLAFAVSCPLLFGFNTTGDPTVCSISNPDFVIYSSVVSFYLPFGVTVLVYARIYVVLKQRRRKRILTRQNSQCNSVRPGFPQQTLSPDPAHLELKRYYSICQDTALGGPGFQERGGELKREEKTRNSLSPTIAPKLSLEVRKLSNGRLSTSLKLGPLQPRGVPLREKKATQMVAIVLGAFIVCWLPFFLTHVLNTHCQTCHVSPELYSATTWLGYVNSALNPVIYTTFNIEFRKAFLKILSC
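Cells expressing the human receptor were seeded at 1500 cells/well, incubated overnight at 37 degrees C in 5% CO2, then exposed to library compounds with dopamine controls for 90 minutes at 37 degrees C before luminescent detection.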
DRD3 agonist – agonists of human D3 dopamine receptor. P35462. AID 652048. max activation, %. hit rate 0.58% among 410,000. D3R DiscoveRx beta-arrestin cells, luminescence, 90 min; in the data active = max activation above about 30%; also: 0% is about no effect
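Cells at 1500/well, incubated overnight, then treated with pinned compounds (dopamine as control) for 90 min at 37 degrees C. DiscoveRx reagent added for 30 - 60 minutes at room temperature; luminescence read.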
LDHA inh – blocks human lactate dehydrogenase A. hit rate 0.15% among 480,000. activity change, % (values are at about 110 or 230 µM). purified LDHA, NADH/diaphorase-resazurin fluorescence; hits give low values. AID 1347041. P00338; in the data active = activity change below about -30%; inconclusive = mostly about -25% to -30%;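 also: plate controls were DMSO wells for no effect and wells without enzyme for full effect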
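Resorufin fluorescence (ex540/em590), read at 0 and 20 min after diaphorase/resazurin addition, reports the NADH left after a 5 min room-temperature reaction of 2 nM human LDH5 with 0.06 mM NADH and 0.2 mM pyruvate.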
PI4K2A block – PI4K2A (human) kinase inhibition | activity change, negative = inhibition, % at 76.9 µM | purified PI4K2A, ADP-Glo luminescence, 1 h; hits give low values | hit rate 0.13% among 420,000 | AID 1346378; in the data active = activity change below about -50%; inconclusive = mostly about -30% to -49%;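 also: -100% = wells without enzyme as full effect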
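ADP-Glo luminescence measured ADP generated by PI4K2A enzyme (4 ug/mL before mixing) with 1.2 mM PI substrate (pre-mix) and 300 microM ATP (pre-mix). Tris pH7.5 buffer with MgCl2, Triton X-100; 1 h reaction at ambient temperature.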
Active calls of the source: *; ? = inconclusive; . = no result shown; ! = repeats disagree.

SMILES | PI5P4Ka inh | D3 antag | DRD3 agonist | LDHA inh | PI4K2A block
COc1cc2sc3cc(NCc4ccc5c(c4)OCO5)ccc3c(=O)c2cc1OC | 1 | 66 | 41* | 0 | -5
COc1cc(C(c2c(C)[nH][nH]c2=O)c2c(C)[nH][nH]c2=O)cc([N+](=O)[O-])c1O | -60* | -27 | 5 | 5 | -18
O=C(Nc1ccccc1C(=O)NC1CC1)c1ccc([N+](=O)[O-])o1 | ? | -63* | 2 | 1 | -1
CCCCNc1nc2ccccc2n1CC(=O)N1CCc2ccccc2C1 | . | -76* | -45 | 1 | -1
Cc1ccc(OCC(=O)N/N=C/C=C/c2ccco2)cc1 | -64* | -5 | -1 | 9 | -20
CCOC(=O)[C@]12CCCC=C1N(CCCOC)C(=O)[C@@H]2CC(=O)NCc1cccc2ccccc12 | . | . | . | . | 3
Nc1nc2c([N+](=O)[O-])cccc2[n+]([O-])n1 | . | . | . | -20 | .
COc1ccc(C(=O)C[n+]2ccc(Cl)c3ccc(Cl)cc32)cc1 | . | . | . | -60* | .
C[C@H]1CNC(=O)c2c(C(=O)Nc3ccc(CNC(=O)OC(C)(C)C)cc3)ncn21 | -8 | 112 | 34* | -7 | 2
Cc1ccc2cc3cc(C(=O)NC4CCCC4)sc3nc2c1 | . | . | . | -8 | .
COc1ccc(C(CNC(=O)c2cccc(S(=O)(=O)Nc3ccccc3OC)c2)N2CCCCC2)cc1 (stereo not given) | 3 | -81* | -28 | -3 | -2
CN1CCN(c2oc(-c3ccccc3)nc2S(=O)(=O)c2ccc(F)cc2)CC1 | . | . | . | 1 | .
Cc1nc(SCCCSc2n[nH]c(C)n2)n[nH]1 | 6 | -69* | -9 | -1 | -13
Oc1ccc(CN2CCCCC2)c2cccnc12 | . | ? | -32 | 13 | -2
COc1ccc(/C=N/N2C(=O)CSC2=S)cc1 | . | -5 | 0 | -1 | -5
O=c1c(-c2ccco2)nc2ccccc2n1C(CCc1ccccc1)c1nc2ccccc2[nH]1 (stereo not given) | -73* | 4 | -19 | -4 | -10
CC(C)(C)N1NC2(CCCCC2)NC1=S | -58* | -15 | -4 | -13 | -6
Cc1ccc(S(=O)(=O)N2CCC(C(=O)OC(C)C(=O)N3CCCCCC3)CC2)cc1 (stereo not given) | . | . | . | 4 | .
CCOc1cc(C(=O)OCC(=O)c2c(N)n(C)c(=O)n(C)c2=O)cc(OCC)c1OCC | . | 10 | 33* | 3 | 2
O=C(NCc1ccc(CN2CCCC2)cc1)c1cc(=O)[nH]c2ccccc12 | . | . | . | -2 | .
COc1ccc2c(C(F)(F)F)cc(=S)[nH]c2c1 | . | . | . | -2 | .
Cc1ccccc1NC(=S)Nc1cccc2cnccc12 | -16 | -2 | 6 | 25 | -23
COc1ccc(-c2coc3c(C(=O)NCC4CC4)cccc23)c(C)c1 | 1 | 276 | 56* | -2 | 2
Cc1ccc(C)n1C1CCS(=O)(=O)C1 (stereo not given) | -1 | ? | -2 | 1 | 4
O=C(Cn1c(=O)c2c(ncn2C2CCCC2)n(Cc2ccccc2)c1=O)N1CCNC1=O | . | . | . | -2 | .
SMILES | PI5P4Ka inh | D3 antag | DRD3 agonist | LDHA inh | PI4K2A block
CCCCSc1nnc2n(-c3cccc(C)c3)c(=O)c3c4c(sc3n12)CCCC4 | . | . | -10 | 3 | -3
COCCNC(=O)CS(=O)(=O)Cc1nc(-c2ccccc2Cl)oc1C | . | . | . | -22 | .
CCOC(=O)C1(CCc2ccccc2)CCN(Cc2ccc(OC)cc2)CC1 | 2 | -25 | -26 | -10 | -5
Cc1ccc(/C=C/C(=O)O)cc1S(=O)(=O)N1CCc2ccccc21 | -76* | -2 | 12 | -3 | 3
Cc1ccc(NC(=O)N2CCCCCC2c2cccs2)cc1C (stereo not given) | . | . | . | 3 | .
CCOC1=C2[C@H](c3ccccc3Cl)N(S(=O)(=O)c3ccc(C)cc3)C[C@H]2C(C#N)(C#N)C(C#N)(C#N)C1 | -62* | 23 | 4 | -4 | -4
CC(=O)Nc1ccc(S(=O)(=O)NC(C)C(=O)NCC(c2ccco2)N2CCCCC2)cc1 (stereo not given) | 2 | 30 | 0 | 1 | 1
CCOc1cc(C#N)ccc1OC(=O)c1ccccc1 | . | . | . | 6 | .
c1ccc(-c2cnc(SCCN3CCOCC3)n2CC2CCCO2)cc1 (stereo not given) | -11 | -57* | -2 | -32* | -3
O=Cc1cc(N=Nc2ccc(S(=O)(=O)O)cc2)ccc1O | -76* | ? | -20 | 0 | -12
CSc1ccc(CN2CCC(C)(Oc3ccc(C(C)=O)cc3)C2)cc1 (stereo not given) | 1 | -69* | -9 | -7 | 5
CCC(C)NCCCCOc1ccc(Cl)cc1C (stereo not given) | 5 | -60* | -11 | -19 | 0
CC(=O)c1cccc(NC(=O)C23CC4CC(CC(Cl)(C4)C2)C3)c1 | . | . | . | 10 | .
O=C(CSc1nc2cc(Cl)ccc2s1)c1ccco1 | . | 7 | 0 | 2 | -2
CCCCc1nc(NCC2CCCO2)c(C#N)c2c1CCCC2 (stereo not given) | . | . | . | 11 | .
COc1cc(S(=O)(=O)N2CCC(C(N)=O)CC2)c(C)cc1C | . | -104* | -15 | -9 | 2
COc1ccc(-c2nc(CSCC(=O)NC3CCC(C)CC3)co2)cc1 (stereo not given) | . | . | . | 8 | .
CCN1C(=O)C2(c3cc(C)ccc31)N1CC3(C)CN2CC(C)(C1)C3=O (stereo not given) | . | . | . | 2 | .
CC(C)c1nc(C#N)c(NCC(c2ccccc2)N2CCOCC2)o1 (stereo not given) | . | . | . | 0 | .
O=C(C[n+]1cccc(CNC(=O)c2ccc(OC(F)F)cc2)c1)Nc1cccc(C(F)(F)F)c1 | 14 | -51* | -3 | 2 | -4
CCOc1cc(CNCc2ccccn2)ccc1OCC(=O)NC1CCCCC1 | -4 | -89* | -23 | 0 | -19
Oc1c(Br)cc(/C=N/Nc2ccc(Cl)nn2)cc1Br | -93* | -18 | 4 | -2 | 8
CCOC(=O)N1CCN(CC(=O)Nc2c(C(=O)OC)[nH]c3ccccc23)CC1 | . | 9 | 8 | -8 | -1
O=C(O)CC(C(=O)O)N1C(=O)/C(=C/C=C/c2ccco2)SC1=S (stereo not given) | -55* | 31 | 2 | 5 | ?
O=S(=O)(c1ccc(Cl)cc1)c1ccc(-c2ccc(S(=O)(=O)c3ccc(Cl)cc3)cc2)cc1 | . | . | . | -8 | .
O=c1c2ccc(F)cc2sn1-c1ccccc1 | -108* | -14 | -6 | -13 | -8
